# Where a name gives a salt, the structure may show the parent alone.
# System: Staphylococcus aureus Sa2 (MRSA, cystic fibrosis isolate)
# Assay: growth reduction vs untreated control (viable cell count); higher = stronger antibacterial activity; extreme values may be limits of the assay
# Settings: 0.1 mM; 24 h
# Description: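 Single-dose screen of the MedChem Express Drug Repurposing Library (0.1 mM, 1% DMSO) against planktonic MRSA S. aureus Sa2 (CF isolate) in TSB in 96-well plates, 37 °C aerobic, 24 h. Assays were run in triplicate and repeated twice.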
row,Structure (SMILES),growth reduction
1,CCCCCCCCCCCC1=C(O)C(=O)C=C(O)C1=O [Embelin],100%
2,C/C=C(/C(=C/C)c1ccc(O)cc1)c1ccc(O)cc1 [Dienestrol],92%
3,Cc1ccc(-c2cc(C(F)(F)F)nn2-c2ccc(S(N)(=O)=O)cc2)cc1 [Celecoxib],90%
4,C[C@H]1O[C@@H](n2cc(F)c(=O)[nH]c2=O)[C@H](O)[C@@H]1O [Doxifluridine],100%
5,NC(=O)C1=C(O)[C@@]2(O)C(=O)C3=C(O)c4c(O)cccc4C[C@H]3C[C@H]2CC1=O [Incyclinide],100%
6,CCCCCc1ccc(C=CC(=O)Nc2ccccc2C(=O)O)cc1 [N-(p-amylcinnamoyl) Anthranilic Acid],100%
7,C[C@@H](NCCCc1cccc(C(F)(F)F)c1)c1cccc2ccccc12 [Cinacalcet (hydrochloride)],100%
8,C=CC[C@@H]1/C=C(\C)C[C@H](C)C[C@H](OC)[C@H]2O[C@@](O)(C(=O)C(=O)N3CCCC[C@H]3C(=O)O[C@H](/C(C)=C/[C@@H]3CC[C@@H](O)[C@H](OC)C3)[C@H](C)[C@@H](O)CC1=O)[C@H](C)C[C@@H]2OC [Tacrolimus (monohydrate)],100%
9,CCCCCCCCCCCCCCCCCCOP(=O)([O-])OC1CC[N+](C)(C)CC1 [Perifosine],100%
10,CN1CCCN=C1/C=C/c1cccs1 [Pyrantel (pamoate)],96%
11,COc1cc(C)c2c(Oc3cccc(C(F)(F)F)c3)c(OC)cc(NC(C)CCCN)c2n1 (stereo not given) [Tafenoquine (Succinate)],100%
12,C[C@@H](OC[C@@]1(c2ccccc2)CC[C@]2(CCC(=O)N2)CN1)c1cc(C(F)(F)F)cc(C(F)(F)F)c1 [Rolapitant],100%
13,CCCCCOc1ccccc1/C(=C\SC)n1ccnc1 [Neticonazole],100%
14,O=C(NC(=Nc1cc(C(F)(F)F)[nH]n1)Nc1cc(F)cc(Cl)c1)c1cccc(Cl)c1 [Parimifasor],100%
15,COc1cc([C@H]2C(C#N)=C(N)Oc3c2ccc(N)c3N)cc(Br)c1OC [Crolibulin],100%
16,CC1=C(/C=C/C(C)=C/C=C/C(C)=C/C(=O)Nc2ccc(O)cc2)C(C)(C)CCC1 [Fenretinide],100%
17,OCc1cc([C@@H](O)CNCCCCCCOCCOCc2c(Cl)cccc2Cl)ccc1O [Vilanterol],100%
18,CN(CCCCCCCCCCN(C)C(=O)Oc1cccc([N+](C)(C)C)c1)C(=O)Oc1cccc([N+](C)(C)C)c1 [Demecarium Bromide],98%
19,Clc1ccc(C(c2ccccc2Cl)C(Cl)Cl)cc1 (stereo not given) [Mitotane],100%
20,CC(C)(C)[C@@H]1NC(=O)O[C@@H]2CCC[C@H]2OC/C=C/C(F)(F)c2nc3ccccc3nc2O[C@@H]2C[C@@H](C(=O)N[C@]3(C(=O)NS(=O)(=O)C4(C)CC4)C[C@H]3C(F)F)N(C2)C1=O [Glecaprevir],100%

row,Structure (SMILES),growth reduction
1,COc1ccc(Cl)c(Nc2nc3ccccc3nc2NS(=O)(=O)c2cccc(NC(=O)C(C)(C)N)c2)c1 [Pilaralisib],100%
2,C#C[C@]1(O)CC[C@H]2[C@@H]3CCc4cc(OC5CCCC5)ccc4[C@H]3CC[C@@]21C [Quinestrol],99%
3,CCN(CC)CCOc1ccc(C(=C(Cl)c2ccccc2)c2ccccc2)cc1 [Clomiphene (citrate)],100%
4,O=C(O)c1ccc2c(c1)CCCC(c1ccc(Cl)cc1Cl)=C2c1ccc(O[C@H]2CCN(CCCF)C2)cc1,100%
5,CNC(=O)c1cc(Oc2ccc(NC(=O)Nc3ccc(Cl)c(C(F)(F)F)c3)cc2)ccn1 [Sorafenib],100%
6,CN1C(=O)[C@@H](NC(=O)c2n[nH]c(Cc3ccccc3)n2)COc2ccccc21,90%
7,N#Cc1ccc(Oc2ccc3c(c2)COB3O)cc1 [Crisaborole],100%
8,CCN(C/C=C\c1ccc(C2CCCCC2)c(Cl)c1)C1CCCCC1,99%
9,"CC(C)(C)NCC(O)COc1ccccc1C1CCCC1 (single isomer, unassigned; (+)) [(+)-Penbutolol]",94%
10,CC1(C)CC[C@]2(C(=O)O)CC[C@]3(C)[C@H](C(=O)C=C4[C@@]5(C)C=C(C#N)C(=O)C(C)(C)[C@@H]5CC[C@]43C)[C@@H]2C1 [Bardoxolone],100%
11,CCOc1cc2ncc(C#N)c(Nc3ccc(F)c(Cl)c3)c2cc1NC(=O)/C=C/CN(C)C [Pelitinib],97%
12,COc1ccc2c(c1OCc1ccccc1)C[C@@H](C(=O)O)N(C(=O)C(c1ccccc1)c1ccccc1)C2 [Olodanrigan],100%
13,CC(C)(C(=O)NCC(F)(F)C(F)(F)F)C(=O)N[C@@H]1C(=O)Nc2ccccc2-c2ccccc21,90%
14,C=C(C)[C@@H]1CC[C@]2(C(=O)O)CC[C@]3(C)[C@H](CC[C@@H]4[C@@]5(C)CC[C@H](OC(=O)CC(C)(C)C(=O)O)C(C)(C)[C@@H]5CC[C@]43C)[C@@H]12 [Bevirimat],100%
15,CCCCOc1nc(N)c2c(n1)N(Cc1cccc(CN3CCCC3)c1)CC(=O)N2 [Vesatolimod],98%
16,C[C@H]1CNCCCN1S(=O)(=O)c1cccc2cncc(F)c12 [Ripasudil],100%
17,O=C(c1ccc(OCCN2CCCCC2)cc1)c1c(-c2ccc(O)cc2)sc2cc(O)ccc12 [Raloxifene (hydrochloride)],93%
18,O=C(O)c1cc(-c2ccc(F)cc2F)ccc1O [Diflunisal],98%
19,CO[C@H](C(=O)[C@@H](O)[C@@H](C)O)[C@@H]1Cc2cc3cc(O[C@H]4C[C@@H](O[C@H]5C[C@@H](O)[C@H](O)[C@@H](C)O5)[C@H](O)[C@@H](C)O4)c(C)c(O)c3c(O)c2C(=O)[C@H]1O[C@H]1C[C@@H](O[C@H]2C[C@@H](O[C@H]3C[C@](C)(O)[C@H](O)[C@@H](C)O3)[C@@H](O)[C@@H](C)O2)[C@H](O)[C@@H](C)O1 [Plicamycin],100%
20,CCCCCCCCCCCCN1CCCCCC1=O [Laurocapram],100%

# From the supplement of paper PMC12024424
